Tests used:
Assay in all cases: yeast three-hybrid, YBZ-1, SC-Leu-His + 0.5 mM 3-AT, 4 days
Settings in all cases: tags: N-Gal4 AD-HA kept; label: inside an RPR1-promoter hybrid RNA with tandem MS2 sites; ssRNA
PUM1 PUF domain R7-LTC = PUM1 PUF domain R7-LTC (Homo sapiens, UniProt Q14671 828-1176, S1079L;N1080T;E1083C)
Procedure, shortened: (§1)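 The interaction score is the logarithmic change in variant frequency from input to selection. It uses log2, with a pseudocount of 1 for absent variants, and frequencies came from PCR-amplified, Illumina-sequenced repeat regions. The libraries were Pumilio-1 PUF domains randomized at the three base-contacting residues per repeat, co-expressed with matching RNA elements in strain YBZ-1 (LexA–MS2 coat fusion, HIS3 reporter). Plating lasted four days on SC-Leu (input) or SC-Leu-His + 0.5 mM 3-AT (selection).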

PUM1 PUF domain R8-KRL = PUM1 PUF domain R8-KRL (Homo sapiens, UniProt Q14671 828-1176, N1122K;Y1123R;Q1126L)
Procedure, shortened: as §1

PUM1 PUF domain R8-QWR = PUM1 PUF domain R8-QWR (Homo sapiens, UniProt Q14671 828-1176, N1122Q;Y1123W;Q1126R)
Procedure, shortened: as §1

PUM1 PUF domain R8-RWN = PUM1 PUF domain R8-RWN (Homo sapiens, UniProt Q14671 828-1176, N1122R;Y1123W;Q1126N)
Procedure, shortened: as §1

PUM1 PUF domain R5-RYW = PUM1 PUF domain R5-RYW (Homo sapiens, UniProt Q14671 828-1176, C1007R;R1008Y;Q1011W)
Procedure, shortened: as §1

PUM1 PUF domain R3-RSH = PUM1 PUF domain R3-RSH (Homo sapiens, UniProt Q14671 828-1176, C935R;R936S;Q939H)
Procedure, shortened: as §1

PUM1 PUF domain R2-RKA = PUM1 PUF domain R2-RKA (Homo sapiens, UniProt Q14671 828-1176, N899R;Y900K;Q903A)
Procedure, shortened: as §1

PUM1 PUF domain R5-DQQ = PUM1 PUF domain R5-DQQ (Homo sapiens, UniProt Q14671 828-1176, C1007D;R1008Q)
Procedure, shortened: as §1

PUM1 PUF domain R4-NRM = PUM1 PUF domain R4-NRM (Homo sapiens, UniProt Q14671 828-1176, H972R;Q975M)
Procedure, shortened: as §1

PUM1 PUF domain R4-RHA = PUM1 PUF domain R4-RHA (Homo sapiens, UniProt Q14671 828-1176, N971R;Q975A)
Procedure, shortened: as §1

GGCUAGAACUAGUGGAUCCCCCGGCGCCCGGCGGCUCGAGCCCGGGUAAGUUUAAAUAGUCUGCAUGCCGCCGGGCGCCAUGCCUGCAGGUCGACUCUAGAAAACAUG
binding signal (PUM1 PUF domain R7-LTC): 3.36 log2 enrichment (interaction score)

GGCUAGAACUAGUGGAUCCCCCGGCGCCCGGCGGCUCGAGCCCGGGUAAGCGUAAAUAGUCUGCAUGCCGCCGGGCGCCAUGCCUGCAGGUCGACUCUAGAAAACAUG
binding signal (PUM1 PUF domain R8-KRL): 3.37 log2 enrichment (interaction score)
binding signal (PUM1 PUF domain R8-QWR): 5.32 log2 enrichment (interaction score)
binding signal (PUM1 PUF domain R8-RWN): 0.65 log2 enrichment (interaction score)

GGCUAGAACUAGUGGAUCCCCCGGCGCCCGGCGGCUCGAGCCCGGGUAAGUGUUAAUAGUCUGCAUGCCGCCGGGCGCCAUGCCUGCAGGUCGACUCUAGAAAACAUG
binding signal (PUM1 PUF domain R5-RYW): 3.92 log2 enrichment (interaction score)

GGCUAGAACUAGUGGAUCCCCCGGCGCCCGGCGGCUCGAGCCCGGGUAAGUGUAAUUAGUCUGCAUGCCGCCGGGCGCCAUGCCUGCAGGUCGACUCUAGAAAACAUG
binding signal (PUM1 PUF domain R3-RSH): 3.41 log2 enrichment (interaction score)

GGCUAGAACUAGUGGAUCCCCCGGCGCCCGGCGGCUCGAGCCCGGGUAAGUGUAAAGAGUCUGCAUGCCGCCGGGCGCCAUGCCUGCAGGUCGACUCUAGAAAACAUG
binding signal (PUM1 PUF domain R2-RKA): 7.14 log2 enrichment (interaction score)

GGCUAGAACUAGUGGAUCCCCCGGCGCCCGGCGGCUCGAGCCCGGGUAAGUGUCAAUAGUCUGCAUGCCGCCGGGCGCCAUGCCUGCAGGUCGACUCUAGAAAACAUG
binding signal (PUM1 PUF domain R5-DQQ): 5.11 log2 enrichment (interaction score)

GGCUAGAACUAGUGGAUCCCCCGGCGCCCGGCGGCUCGAGCCCGGGUAAGUGUAAAUAGUCUGCAUGCCGCCGGGCGCCAUGCCUGCAGGUCGACUCUAGAAAACAUG
binding signal (PUM1 PUF domain R8-KRL): 1.26 log2 enrichment (interaction score)
binding signal (PUM1 PUF domain R4-NRM): 3.21 log2 enrichment (interaction score)
binding signal (PUM1 PUF domain R8-QWR): 4.74 log2 enrichment (interaction score)
binding signal (PUM1 PUF domain R4-RHA): 3.02 log2 enrichment (interaction score)
binding signal (PUM1 PUF domain R5-RYW): 2.33 log2 enrichment (interaction score)
binding signal (PUM1 PUF domain R5-DQQ): 2.81 log2 enrichment (interaction score)
binding signal (PUM1 PUF domain R8-RWN): 4.57 log2 enrichment (interaction score)
